Screen size: about 190,000 compounds; about 4,100 (2.2%) were called active.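 Rule for the calls: active = thallium flux slope and its plate-corrected score both differing from the plate sample mean at a set confidence after two filtering rounds, in either direction; inactive = the rest.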 This excerpt belongs to a sample that is enriched for actives.

Chain of Solute carrier family 12 member 5 (Homo sapiens) (Q9H2X9 whole entry, looked up): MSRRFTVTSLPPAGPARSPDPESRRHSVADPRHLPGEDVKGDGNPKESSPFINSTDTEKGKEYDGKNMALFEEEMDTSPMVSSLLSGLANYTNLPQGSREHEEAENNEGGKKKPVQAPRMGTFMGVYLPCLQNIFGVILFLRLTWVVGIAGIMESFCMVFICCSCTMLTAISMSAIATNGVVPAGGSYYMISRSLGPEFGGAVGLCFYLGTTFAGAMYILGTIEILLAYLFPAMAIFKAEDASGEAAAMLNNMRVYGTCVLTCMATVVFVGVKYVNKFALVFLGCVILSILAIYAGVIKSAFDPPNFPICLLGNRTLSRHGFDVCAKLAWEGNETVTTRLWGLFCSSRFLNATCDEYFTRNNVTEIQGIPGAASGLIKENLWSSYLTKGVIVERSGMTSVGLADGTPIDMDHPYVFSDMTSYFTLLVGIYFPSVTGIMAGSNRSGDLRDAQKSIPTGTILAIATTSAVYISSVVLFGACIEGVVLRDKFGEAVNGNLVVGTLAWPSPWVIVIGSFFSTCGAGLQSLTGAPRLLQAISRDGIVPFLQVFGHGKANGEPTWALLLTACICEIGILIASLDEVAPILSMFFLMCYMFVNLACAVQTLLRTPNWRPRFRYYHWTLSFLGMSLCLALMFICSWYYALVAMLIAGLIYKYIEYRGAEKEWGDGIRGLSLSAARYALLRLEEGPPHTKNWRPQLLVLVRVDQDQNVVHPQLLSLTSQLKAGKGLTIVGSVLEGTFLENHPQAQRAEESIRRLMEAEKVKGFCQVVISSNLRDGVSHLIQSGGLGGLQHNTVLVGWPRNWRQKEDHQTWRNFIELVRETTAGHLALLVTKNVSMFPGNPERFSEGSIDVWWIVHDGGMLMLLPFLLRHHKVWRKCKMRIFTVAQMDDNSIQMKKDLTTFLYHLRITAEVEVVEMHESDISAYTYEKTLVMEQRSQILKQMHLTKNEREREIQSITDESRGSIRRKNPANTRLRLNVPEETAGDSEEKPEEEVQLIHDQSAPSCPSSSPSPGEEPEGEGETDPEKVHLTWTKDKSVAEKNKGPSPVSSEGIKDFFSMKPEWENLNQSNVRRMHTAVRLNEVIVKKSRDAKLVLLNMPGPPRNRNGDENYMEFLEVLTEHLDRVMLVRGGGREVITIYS

The assay addresses Solute carrier family 12 member 5 (Homo sapiens) (UniProt Q9H2X9). The experiment in a line: KCC2 cotransporter modulators, thallium flux, primary screen, cell-based, HEK293 KCC2, FluoZin-2 fluorescence, MLSMR (AID 1456).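 Note: slope of fluorescence scaled to starting intensity during 10 to 20 s after thallium.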 Conditions: KCC2 cells, thallium flux FluoZin-2 fluorescence; at 10 µM.
For `O=C(N/N=C/c1coc2ccccc2c1=O)c1cc2ccccc2o1`, the B-score of Tl+ flux slope (higher = more flux/activation; lower = inhibition) was 5.52 (active).

With `O=C(CSc1nnc(-c2cccs2)n1Cc1ccccc1)N1CCc2ccccc2C1`, the B-score of Tl+ flux slope (higher = more flux/activation; lower = inhibition) was -5.7 (active).

Consider `Cc1ccc(C)c(NC(=O)CCC(=O)NNC(=O)c2cccs2)c1`, for which the B-score of Tl+ flux slope (higher = more flux/activation; lower = inhibition) is -1.3 (inactive).

For `Cc1cc(C(=O)N/N=C/c2ccc(N3CCOCC3)cc2)c(C)o1`, the B-score of Tl+ flux slope (higher = more flux/activation; lower = inhibition) is -0.588 (inactive).

Regarding `O=C(NCCCN1CCOCC1)c1ccc(N2CCCC2)c([N+](=O)[O-])c1`, the B-score of Tl+ flux slope (higher = more flux/activation; lower = inhibition) is -0.0166 (inactive).

In the case of `CCc1ccc(Nc2nnc(SCC(=O)c3ccc4c(c3)NC(=O)CO4)s2)cc1`, the B-score of Tl+ flux slope (higher = more flux/activation; lower = inhibition) was -5.32 (active).

For the molecule `COc1ccc(-n2c(C)nc3c(cnn3-c3ccccc3)c2=O)cc1`, the B-score of Tl+ flux slope (higher = more flux/activation; lower = inhibition) was -0.335 (inactive).

Regarding `Cc1cccc(C)c1NC(=O)CSc1nnc(-c2ccccc2)n1Cc1ccc2c(c1)OCO2`, the B-score of Tl+ flux slope (higher = more flux/activation; lower = inhibition) was -0.0425 (inactive).

Regarding `O=S(=O)(NCCc1csc(-c2ccccc2)n1)c1cccnc1`, the B-score of Tl+ flux slope (higher = more flux/activation; lower = inhibition) was -0.711 (inactive).

As to `COc1cc2nc(Cl)nc(NCCO)c2cc1OC`, the B-score of Tl+ flux slope (higher = more flux/activation; lower = inhibition) was 0.407 (inactive).

For `O=C(NCc1cccnc1)Nc1ccccc1F`, the B-score of Tl+ flux slope (higher = more flux/activation; lower = inhibition) is 0.189 (inactive).

Take `CCOC(=O)C1=NN(c2ccc(Cl)cc2)/C(=C/C2=NCCc3cc(OC)c(OC)cc32)S1`: the B-score of Tl+ flux slope (higher = more flux/activation; lower = inhibition) is 1.05 (inactive).

Regarding `Cc1ccc(/C=N/NC(=O)CNC(=O)COc2ccccc2)o1`, the B-score of Tl+ flux slope (higher = more flux/activation; lower = inhibition) is 1.42 (inactive).

`CCOc1ccc(NS(=O)(=O)c2ccc(C)c(C(N)=O)c2)cc1`: the B-score of Tl+ flux slope (higher = more flux/activation; lower = inhibition) is -0.277 (inactive).

As for `O=C(Nc1nnc(-c2ccccc2)o1)c1cc(-c2cccs2)nc2ccccc12`, the B-score of Tl+ flux slope (higher = more flux/activation; lower = inhibition) is 99.4 (active).

As to `CCn1c(=S)[nH]c2sc3c(c2c1=O)CCCCC3`, the B-score of Tl+ flux slope (higher = more flux/activation; lower = inhibition) is 75.1 (active).

As for `COC(=O)C1=C(C(=O)OC)C(c2cc([N+](=O)[O-])ccc2O)c2sc(=O)[nH]c2S1` (stereo not drawn), the B-score of Tl+ flux slope (higher = more flux/activation; lower = inhibition) is -0.169 (inactive).

Turning to `O=C(CSc1nnc(-c2cccs2)n1Cc1ccco1)c1ccc2c(c1)OCO2`, the B-score of Tl+ flux slope (higher = more flux/activation; lower = inhibition) is -2.4 (inactive).

Consider `c1ccc2c(NC3C4CC5CC(C4)CC3C5)nc(N3CCOCC3)nc2c1` (stereo not drawn), for which the B-score of Tl+ flux slope (higher = more flux/activation; lower = inhibition) is -0.0419 (inactive).

For `N#CCCCn1c(O)c(N=NC(=O)C(O)c2ccccc2)c2ccccc21` (stereo not drawn), the B-score of Tl+ flux slope (higher = more flux/activation; lower = inhibition) is -0.218 (inactive).

With `O=C(NCc1ccco1)c1nc(-c2ccccc2)n(-c2ccccc2)n1`, the B-score of Tl+ flux slope (higher = more flux/activation; lower = inhibition) was -2.03 (inactive).

With `O=C(Nc1ccccc1)C1CC(=O)n2c(nc3ccccc32)N1` (stereo not drawn), the B-score of Tl+ flux slope (higher = more flux/activation; lower = inhibition) is 0.778 (inactive).

For `CCCc1cc(-c2n[nH]c(=S)n2CC)c2ccccc2n1`, the B-score of Tl+ flux slope (higher = more flux/activation; lower = inhibition) is -0.942 (inactive).

Regarding `O=C(O)C(F)(F)C(NCc1ccccc1)c1ccccc1` (stereo not drawn), the B-score of Tl+ flux slope (higher = more flux/activation; lower = inhibition) was -0.106 (inactive).

For the molecule `O=C(CSc1nnc(-c2cccs2)n1-c1ccccc1)N1CCN(C(=O)c2ccco2)CC1`, the B-score of Tl+ flux slope (higher = more flux/activation; lower = inhibition) was 0.0437 (inactive).

As to `N#CCSc1nc2c(c(=O)n1Cc1ccccc1)C1(CCCC1)Cc1ccccc1-2`, the B-score of Tl+ flux slope (higher = more flux/activation; lower = inhibition) is 1.45 (inactive).

Turning to `C=CCn1c(SCc2csc(C)n2)nc2scc(-c3ccc(C)o3)c2c1=O`, the B-score of Tl+ flux slope (higher = more flux/activation; lower = inhibition) was 0.11 (inactive).

On to `Cc1cc(=O)[nH]c2nnnn12`, for which the B-score of Tl+ flux slope (higher = more flux/activation; lower = inhibition) was 0.843 (inactive).

For `CCN1CCN(CC(=O)c2cc(OC)c(OC)c(OC)c2)CC1`, the B-score of Tl+ flux slope (higher = more flux/activation; lower = inhibition) is 0.89 (inactive).

Regarding `COc1ccc(N2C(=O)c3ccccc3NC2c2ccc(OC)c(CN3CCOCC3)c2)cc1` (stereo not drawn), the B-score of Tl+ flux slope (higher = more flux/activation; lower = inhibition) is -0.152 (inactive).

Consider `Cc1cccc(OCCC(=O)Nc2cc(S(=O)(=O)N3CCCCC3)ccc2N2CCOCC2)c1`, for which the B-score of Tl+ flux slope (higher = more flux/activation; lower = inhibition) was 0.115 (inactive).

With `CN(C)c1ccc(C=C2C(=O)OC3(CCCC3)OC2=O)cc1`, the B-score of Tl+ flux slope (higher = more flux/activation; lower = inhibition) is -0.977 (inactive).

With `C=CCn1c(=S)[nH]c2scc(-c3ccco3)c2c1=O`, the B-score of Tl+ flux slope (higher = more flux/activation; lower = inhibition) is 111 (active).

Take `CC(Nc1nc(N2CCOCC2)nc2ccccc12)c1ccccc1` (stereo not drawn): the B-score of Tl+ flux slope (higher = more flux/activation; lower = inhibition) is -0.0767 (inactive).

`CCN(CC(=O)Nc1ccc(S(=O)(=O)N2CCCC2)cc1)CC(=O)Nc1cccc(OC)c1`: the B-score of Tl+ flux slope (higher = more flux/activation; lower = inhibition) was -0.0112 (inactive).

Turning to `Cc1cc(Nc2ccc(N3CCOCC3)cc2)c2cccc(C)c2n1`, the B-score of Tl+ flux slope (higher = more flux/activation; lower = inhibition) was -2.79 (inactive).

On to `Cc1ccc(N=Nc2c(C)[nH]n(-c3ccccc3)c2=O)cc1`, for which the B-score of Tl+ flux slope (higher = more flux/activation; lower = inhibition) was 3.14 (inactive).

Consider `COc1ccc2[nH]c3ccc(OC)cc3c2c1`, for which the B-score of Tl+ flux slope (higher = more flux/activation; lower = inhibition) is 0.0914 (inactive).

Regarding `COc1cccc(NC(=S)NC(=O)c2c(Cl)c(C)nn2C)c1`, the B-score of Tl+ flux slope (higher = more flux/activation; lower = inhibition) was 39.2 (active).

For `CN(C)CCn1c(=S)[nH]c2ccc(Cl)cc2c1=O`, the B-score of Tl+ flux slope (higher = more flux/activation; lower = inhibition) was 4.34 (active).

Consider `CCc1c(SCCC(=O)O)nc2ccccc2c1C`, for which the B-score of Tl+ flux slope (higher = more flux/activation; lower = inhibition) is 3.44 (active).

For `COc1cccc(NC(=O)C(Sc2nc3ccccc3c(=O)n2CC(C)C)c2ccccc2)c1` (stereo not drawn), the B-score of Tl+ flux slope (higher = more flux/activation; lower = inhibition) is 7.69 (active).

Consider `O=C(CCl)Nc1cccc(CP(=O)(c2ccccc2)c2ccccc2)c1`, for which the B-score of Tl+ flux slope (higher = more flux/activation; lower = inhibition) is -0.0445 (inactive).

Turning to `COc1ccc(-c2nc(CS(=O)CC(=O)N3CCc4ccccc4C3)c(C)o2)cc1` (stereo not drawn), the B-score of Tl+ flux slope (higher = more flux/activation; lower = inhibition) is -6.3 (active).

Turning to `O=C(Cn1cnc2cc([N+](=O)[O-])ccc2c1=O)NC(=O)NCc1ccccc1`, the B-score of Tl+ flux slope (higher = more flux/activation; lower = inhibition) is -0.182 (inactive).

Consider `Fc1ccc(Nc2nnns2)cc1`, for which the B-score of Tl+ flux slope (higher = more flux/activation; lower = inhibition) is -0.138 (inactive).

As for `C=CCn1c(-c2ccc3[nH]c(C)c(C)c3c2)n[nH]c1=S`, the B-score of Tl+ flux slope (higher = more flux/activation; lower = inhibition) was -0.00959 (inactive).

For `CCOc1ccc(NC(=O)CN(C)CC(=O)Nc2cccc(Cl)c2C)cc1OCC`, the B-score of Tl+ flux slope (higher = more flux/activation; lower = inhibition) was -5.58 (active).

`Cc1ccccc1NC(=S)Nc1cccc([N+](=O)[O-])c1`: the B-score of Tl+ flux slope (higher = more flux/activation; lower = inhibition) is 0.705 (inactive).

On to `COCCCNC(=O)c1ccc2c(c1)ncn2-c1ccccc1OC`, for which the B-score of Tl+ flux slope (higher = more flux/activation; lower = inhibition) was -0.0358 (inactive).

As for `O=C(Nc1ccc(S(=O)(=O)N2CCOCC2)cc1)c1ccc2ncsc2c1`, the B-score of Tl+ flux slope (higher = more flux/activation; lower = inhibition) is 0.51 (inactive).

Consider `O=C(c1ccc(OC2CCN(C(=O)c3cccnc3)CC2)cc1)N1CCCCCC1`, for which the B-score of Tl+ flux slope (higher = more flux/activation; lower = inhibition) was 0.182 (inactive).

Turning to `CC(=O)NC(CC(=O)Nc1nccs1)c1ccccc1` (stereo not drawn), the B-score of Tl+ flux slope (higher = more flux/activation; lower = inhibition) is 0.0448 (inactive).

Take `Cc1ccc(S(=O)(=O)N(C)CC(=O)OCC(=O)Nc2ccccc2)cc1`: the B-score of Tl+ flux slope (higher = more flux/activation; lower = inhibition) is -1.25 (inactive).

As for `COc1ccccc1OCc1nc2ccccc2s1`, the B-score of Tl+ flux slope (higher = more flux/activation; lower = inhibition) was -1.36 (inactive).

`CCOC(=O)C1CCN(C(=O)Nc2cccc(OC)c2)CC1`: the B-score of Tl+ flux slope (higher = more flux/activation; lower = inhibition) is 0.26 (inactive).

On to `COc1ccc(F)cc1S(=O)(=O)N1CCCCC1`, for which the B-score of Tl+ flux slope (higher = more flux/activation; lower = inhibition) is -0.191 (inactive).

As for `CCOC(=O)CSc1nnc(CNc2nc(-c3ccccc3)cs2)n1C`, the B-score of Tl+ flux slope (higher = more flux/activation; lower = inhibition) is -1.31 (inactive).

For `Cc1cc(C)cc(NS(=O)(=O)c2ccc(F)cc2)c1`, the B-score of Tl+ flux slope (higher = more flux/activation; lower = inhibition) is -0.00878 (inactive).

With `O=C(CCCN1C(=O)/C(=C/c2ccccc2)SC1=S)Nc1ccc(O)cc1`, the B-score of Tl+ flux slope (higher = more flux/activation; lower = inhibition) was -0.0883 (inactive).

As for `Cc1ccc(C2CC(c3cccc(C)c3)n3nc(N)nc3N2)cc1` (stereo not drawn), the B-score of Tl+ flux slope (higher = more flux/activation; lower = inhibition) is 1.35 (inactive).

In the case of `Cc1nc(SCc2ccc(F)cc2)c([N+](=O)[O-])[nH]1`, the B-score of Tl+ flux slope (higher = more flux/activation; lower = inhibition) was -4.77 (active).

For `CCO[C@H]1OC(C(=O)N2CCN(Cc3ccccc3)CC2)=C[C@@H](c2cn(C(C)=O)c3ccccc23)[C@@H]1CCCO`, the B-score of Tl+ flux slope (higher = more flux/activation; lower = inhibition) was -0.421 (inactive).

The values are drawn from PubChem BioAssay AID1456 (Vanderbilt High Throughput Screening Facility, 2008).
